From PubChem BioAssay AID1159580 (chemical genetic matrix, 2015)
Several values for one entry are separate records, joined by “and”; a condition that tells them apart may be missing. Equal entries are not always repeated. Hit rate of the full screen: of about 5,500 compounds, about 2,000 (36%) were called active. Another 18% or so got no clear call; they are omitted. Rule as the data show it: active = normalized growth mostly below about 0.91 (no sharp cut-off); inconclusive = no clear call, values can overlap the other calls; inactive = mostly above about 0.92. The list shows a part of the results.

Assay: chemical genetic growth profiling, strain panel (AID 1159580);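 also: tested at 20 µM; growth read once vehicle control cultures reached saturation at 30 °C; 1 = growth at the plate median or of vehicle wells; lower values mean less growth of the strain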
Conditions: S. cerevisiae deletion strains, growth OD

Measured: normalized growth

C[C@@H](N)[C@@H](O)c1ccccc1
inactive: locus YAL021C, strain ccr4, hits give low values 0.991 | locus YAL030W, strain snc1, hits give low values 0.98 | locus YBL061C, strain skt5, hits give low values 1.01 | locus YBR009C, strain hhf1, hits give low values 1 | locus YBR021W, strain FUR4, hits give low values 1.05 | locus YBR023C, strain chs3, hits give low values 0.997 | locus YBR171W, strain sec66, hits give low values 1 | locus YBR229C, strain ROT2, hits give low values 0.967 | locus YBR231C, strain swc5, hits give low values 0.969 | locus YBR279W, strain paf1, hits give low values 1.01 | locus YCL011C, strain gbp2, hits give low values 0.994 | locus YCL016C, strain dcc1, hits give low values 0.985 | locus YCL029C, strain bik1, hits give low values 0.982 | locus YCL069W, strain vba3, hits give low values 1 | locus YCR088W, strain abp1, hits give low values 0.992 | locus YDL005C, strain med2, hits give low values 0.977 | locus YDL035C, strain GPR1, hits give low values 1 | locus YDL040C, strain nat1, hits give low values 1 | locus YDL074C, strain BRE1, hits give low values 1.05 | locus YDL101C, strain DUN1, hits give low values 0.983 | locus YDL134C, strain PPH21, hits give low values 0.987 | locus YDL185W, strain tfp1, hits give low values 0.966 | locus YDL192W, strain arf1, hits give low values 1.02 | locus YDR001C, strain nth1, hits give low values 1.01 | locus YDR069C, strain doa4, hits give low values 0.985 | locus YDR101C, strain arx1, hits give low values 0.989 | locus YDR137W, strain rgp1, hits give low values 0.862 | locus YDR150W, strain NUM1, hits give low values 0.994 | locus YDR159W, strain sac3, hits give low values 0.949 | locus YDR162C, strain NBP2, hits give low values 0.951 | locus YDR195W, strain ref2 0.988 | locus YDR297W, strain sur2, hits give low values 0.994 | locus YDR318W, strain mcm21, hits give low values 0.978 | locus YDR334W, strain swr1, hits give low values 0.997 | locus YDR335W, strain msn5, hits give low values 0.988 | locus YDR388W, hits give low values 0.994 | locus YDR392W, strain spt3, hits give low values 0.955 | locus YDR502C, strain sam2, hits give low values 0.991 | locus YEL003W, strain gim4, hits give low values 0.995 | locus YEL037C, strain rad23, hits give low values 1.01 | locus YEL061C, strain CIN8 (second series), hits give low values 0.993 | locus YEL061C, strain CIN8, hits give low values 0.987 | locus YER015W, strain faa2, hits give low values 0.995 | locus YER016W, strain bim1, hits give low values 0.975 | locus YER110C, hits give low values 0.974 | locus YER111C, strain swi4, hits give low values 0.981 | locus YER155C, strain BEM2 (second series), hits give low values 0.973 | locus YER155C, strain BEM2, hits give low values 1.02 | locus YER167W, strain BCK2, hits give low values 0.999 | locus YFR010W, strain ubp6, hits give low values 1 | locus YGL078C, strain dbp3, hits give low values 0.991 | locus YGL086W, strain mad1, hits give low values 1.03 | locus YGL167C, strain pmr1, hits give low values 0.999 | locus YGL173C, strain kem1, hits give low values 0.993 | locus YGL227W, strain vid30, hits give low values 1.01 | locus YGL240W, strain doc1, hits give low values 1 | locus YGL248W, strain PDE1, hits give low values 0.974 | locus YGL253W, strain hxk2, hits give low values 0.99 | locus YGR135W, strain pre9, hits give low values 0.949 | locus YGR252W, strain gcn5, hits give low values 0.968 | locus YHR013C, strain ard1, hits give low values 0.975 | locus YHR027C, strain rpn1, hits give low values 1 | locus YHR030C, strain SLT2, hits give low values 1 and 1.03 | locus YHR079C, strain IRE1 (second series), hits give low values 0.993 | locus YHR079C, strain IRE1, hits give low values 1.02 | locus YHR094C, strain hxt1, hits give low values 0.973 | locus YHR129C, strain ARP1, hits give low values 0.997 | locus YHR142W, strain chs7, hits give low values 0.971 | locus YHR200W, strain rpn10, hits give low values 0.997 | locus YIL066C, strain RNR3, hits give low values 0.966 | locus YIL073C, strain SPO22, hits give low values 1.03 | locus YIL125W, strain kgd1, hits give low values 0.986 | locus YIR030C, strain dcg1, hits give low values 0.999 | locus YJL092W, strain hpr5, hits give low values 1 | locus YJL095W, strain BCK1 (second series), hits give low values 0.999 | locus YJL095W, strain BCK1, hits give low values 0.928 and 1.01 | locus YJL115W, strain asf1, hits give low values 0.991 | locus YJL129C, strain trk1, hits give low values 0.992 | locus YJL134W, strain LCB3, hits give low values 0.988 | locus YJL154C, strain vps35, hits give low values 0.993 | locus YJL164C, strain tpk1, hits give low values 1.01 | locus YJL166W, strain qcr8, hits give low values 0.983 | locus YJL168C, strain set2, hits give low values 1.01 | locus YJL187C, strain SWE1 (second series), hits give low values 0.964 | locus YJR043C, strain POL32, hits give low values 1.01 | locus YJR066W, strain TOR1, hits give low values 0.942 | locus YJR075W, strain HOC1, hits give low values 0.984 | locus YKL009W, strain mrt4, hits give low values 1.04 | locus YKL068W, hits give low values 0.978 | locus YKL085W, strain MDH1 (second series), hits give low values 0.998 | locus YKL085W, strain MDH1, hits give low values 0.998 | locus YKL160W, strain elf1, hits give low values 0.974 | locus YKR001C, strain vps1, hits give low values 1.01 | locus YKR026C, strain gcn3, hits give low values 1.02 | locus YKR091W, strain srl3, hits give low values 0.987 | locus YLL001W, strain dnm1, hits give low values 1.01 | locus YLL026W, hits give low values 0.995 | locus YLL041C, strain sdh2, hits give low values 1.01 | locus YLR027C, strain aat2, hits give low values 0.995 | locus YLR039C, strain RIC1, hits give low values 0.953 | locus YLR058C, strain SHM2, hits give low values 0.978 | locus YLR102C, strain apc9, hits give low values 0.99 | locus YLR113W, strain HOG1, hits give low values 1.03 | locus YLR221C, strain rsa3, hits give low values 0.994 | locus YLR258W, strain gsy2, hits give low values 1.01 | locus YLR262C, strain YPT6, hits give low values 0.927 | locus YLR268W, strain sec22, hits give low values 0.988 | locus YLR320W, strain mms22, hits give low values 0.955 | locus YLR330W, strain CHS5, hits give low values 0.997 | locus YLR342W, strain FKS1 (second series), hits give low values 1.06 | locus YLR342W, strain FKS1, hits give low values 0.995 | locus YLR357W, strain rsc2, hits give low values 0.988 | locus YLR370C, strain arc18, hits give low values 1 | locus YLR371W, strain rom2, hits give low values 0.975 | locus YLR384C, strain iki3, hits give low values 0.977 | locus YLR418C, strain cdc73, hits give low values 0.939 | locus YML016C, strain PPZ1, hits give low values 0.994 | locus YML032C, strain rad52, hits give low values 0.967 | locus YML120C, strain ndi1, hits give low values 0.992 | locus YML124C, strain tub3, hits give low values 0.993 | locus YMR058W, strain fet3, hits give low values 0.972 | locus YMR078C, strain ctf18, hits give low values 1.01 | locus YMR125W, strain sto1, hits give low values 0.983 | locus YMR129W, hits give low values 0.997 | locus YMR205C, strain PFK2, hits give low values 0.998 | locus YMR223W, strain ubp8, hits give low values 0.964 | locus YMR231W, strain pep5, hits give low values 1 | locus YMR263W, strain SAP30, hits give low values 0.987 | locus YMR307W, strain GAS1, hits give low values 1.09 | locus YNL067W, strain RPL9B, hits give low values 0.975 | locus YNL071W, strain lat1, hits give low values 0.989 | locus YNL153C, strain GIM3, hits give low values 0.974 | locus YNL183C, strain NPR1, hits give low values 0.929 | locus YNL209W, strain ssb2, hits give low values 1.01 | locus YNL233W, strain BNI4, hits give low values 1 | locus YNL248C, strain rpa49, hits give low values 0.99 | locus YNL250W, strain rad50, hits give low values 0.992 | locus YNL271C, strain bni1, hits give low values 0.995 | locus YNL298W, strain CLA4, hits give low values 0.982 | locus YNL307C, strain MCK1, hits give low values 0.984 | locus YNL322C, strain KRE1 (second series), hits give low values 0.99 | locus YNR049C, strain mso1, hits give low values 1.01 | locus YNR052C, strain pop2, hits give low values 0.973 | locus YOL006C, strain TOP1, hits give low values 1.02 | locus YOL012C, strain htz1 1.02 | locus YOL147C, strain pex11, hits give low values 0.996 | locus YOR001W, strain rrp6, hits give low values 1 | locus YOR061W, strain CKA2, hits give low values 0.98 | locus YOR069W, strain VPS5, hits give low values 1 | locus YOR070C, strain gyp1, hits give low values 0.999 | locus YOR080W, strain dia2, hits give low values 1 | locus YOR083W, strain WHI5, hits give low values 0.948 | locus YOR106W, strain vam3, hits give low values 1 | locus YOR136W, strain idh2, hits give low values 0.993 | locus YOR144C, strain elg1, hits give low values 0.989 | locus YOR184W, strain ser1, hits give low values 1.01 | locus YOR231W, strain MKK1, hits give low values 1.01 | locus YOR265W, strain rbl2, hits give low values 0.993 | locus YOR270C, strain vph1, hits give low values 0.9 | locus YOR290C, strain snf2, hits give low values 0.993 | locus YOR316C, strain cot1, hits give low values 0.985 | locus YPL051W, strain arl3, hits give low values 0.981 | locus YPL078C, strain atp4, hits give low values 0.98 | locus YPL106C, strain sse1, hits give low values 1 | locus YPL240C, strain hsp82, hits give low values 1 | locus YPL241C, strain CIN2, hits give low values 0.989 | locus YPL256C, strain CLN2, hits give low values 1.03 | locus YPR119W, strain clb2, hits give low values 1.01 | locus YPR141C, strain kar3, hits give low values 0.994 | locus YPR163C, strain tif3, hits give low values 0.971 | locus YPR167C, strain met16, hits give low values 1 | strain wtn01, hits give low values 1.03
active: locus YAL026C, strain drs2, hits give low values 0.89 | locus YLR262C, strain YPT6 (second series), hits give low values 0.823
